High-throughput results: PubChem, Broad Institute
Pf Dd2 growth – P. falciparum Dd2 growth inhibition; SYBR Green, 72 h; stronger effect = lower value; activity change, % at 10 µM; 94,000 tested, 2.3% active; in the data active means activity change below about -80%; inconclusive means no clear call, values can overlap the other calls
T cruzi growth-1 – T. cruzi proliferation inhibition; T. cruzi beta-gal in NIH3T3, GalScreen luminescence, 90 h; inhibition, % at 8.34 µM; 77,000 tested, 5.9% active;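 active means mean inhibition above about 93%, with at least 55% of replicates each passing it, limit read from the data, passing the limit was not always enough; inconclusive means only one of those two conditions holds; inactive means neither condition holds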
C diff HTS – blocks growth of Clostridium difficile; Clostridium difficile clinical isolate growth, OD600, 24 h; stronger effect = lower value; AID 1259249; growth activity, negative = inhibition, % at 16 µg/mL (by protocol); 86,000 tested, 0.25% active;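 active means mean growth activity at or below -80% and every replicate also at or below -80%; inconclusive means mean at or below -80% but some replicate above -80%; inactive means mean growth activity above -80%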
T cruzi growth-2 – Trypanosoma cruzi proliferation inhibition; 5,600 tested, 72% active; AID 651739; inhibition, % at 8.35 µM; shares compounds with T cruzi growth-1; T. cruzi beta-gal in NIH3T3, GalScreen luminescence, 90 h;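 active means mean replicate inhibition above about 95% and at least 55% of replicates individually reaching it, limit read from the data; inconclusive means only one of the two criteria is met; inactive means neither criterion is met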
T cruzi growth-3 – Trypanosoma cruzi proliferation inhibition; inhibition, % at 2.09 µM; AID 651740; 5,600 tested, 21% active; shares compounds with T cruzi growth-1; T. cruzi beta-gal in NIH3T3, GalScreen luminescence, 90 h;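 active means mean inhibition above about 95%, with at least 55% of replicates also reaching it, limit read from the data; inconclusive means meets just one of the two conditions; inactive means meets neither condition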
3T3 cytotox – NIH/3T3 (mouse) viability loss; shares compounds with T cruzi growth-1; NIH/3T3 viability, CellTiter-Glo ATP luminescence, 90 h; cytotoxicity (signal decrease), % at 8.35 µM; 5,600 tested, 14% active; AID 651742;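 active means mean signal decrease across replicates above about 35% based on untreated-well scatter, with enough replicates individually passing, limit read from the data; inconclusive means no rule stated though some were filed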
NIH3T3 tox 2 – cytotoxicity in mouse NIH/3T3 fibroblasts; shares compounds with T cruzi growth-1; NIH/3T3 viability, CellTiter-Glo ATP luminescence, 90 h; inhibition, % at 24.9 µM; 5,600 tested, 56% active; AID 651744;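 active means mean loss of cell viability signal at or above a set limit, and enough replicates individually reaching it; inconclusive means meets only the mean limit or only the replicate share; inactive means meets neither condition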
A number is an active result; i = inactive; ? = inconclusive; nt = not tested or not shown. An excerpt weighted towards active compounds, which were near 6.8% of everything screened.

SMILES | Pf Dd2 growth | T cruzi growth-1 | C diff HTS | T cruzi growth-2 | T cruzi growth-3 | 3T3 cytotox | NIH3T3 tox 2
C[C@H]1CN([C@@H](C)CO)S(=O)(=O)c2ccc(C#CC3(O)CCCC3)cc2O[C@H]1CN(C)C(=O)Cc1ccncc1 | i | nt | i | nt | nt | nt | nt
CN(C)CC#Cc1ccc([C@@H]2[C@H](CO)N3CCCCN(C(=O)C4CC4)C[C@@H]23)cc1 | i | i | i | nt | nt | nt | nt
O=S(=O)(Cc1ccccc1)N1CCCCN2[C@H](CO)[C@H](c3ccc(-c4ccccc4)cc3)[C@@H]2C1 | i | 104.2 | i | 108.4 | i | i | 84.0
COCC#Cc1ccc2c(c1)O[C@H](CN(C)Cc1ccccn1)[C@@H](C)CN([C@@H](C)CO)S2(=O)=O | i | i | i | nt | nt | nt | nt
CNC(=O)C[C@H]1CC[C@@H]2[C@H](COC[C@H](O)CN2S(=O)(=O)c2ccc(Oc3ccccc3)cc2)O1 | i | i | i | nt | nt | nt | nt
CCC(=O)N(C)C[C@H]1Oc2cc(C#CC3CCCCC3)ccc2S(=O)(=O)N([C@@H](C)CO)C[C@H]1C | i | i | i | nt | nt | nt | nt
C[C@@H]1CN([C@@H](C)CO)S(=O)(=O)c2ccc(C#CCC3CCCC3)cc2O[C@@H]1CN(C)C(=O)CC1CC1 | i | 120 | i | i | i | i | 107
CC(=O)N1CC2(C1)[C@H](c1ccc(-c3cccc(F)c3)cc1)[C@@H](CO)N2CC1CCOCC1 | i | nt | i | nt | nt | nt | nt
COc1ccccc1-c1ccc2n(c1=O)C[C@H]1[C@H](CO)[C@@H](C(=O)NCCCN(C)C)N(C(C)=O)[C@@H]21 | i | i | i | nt | nt | nt | nt
CC(=O)N(C)C[C@H]1Oc2cc(-c3ccc(F)cc3)ccc2S(=O)(=O)N([C@@H](C)CO)C[C@@H]1C | i | i | i | nt | nt | nt | nt
C[C@@H]1CN([C@H](C)CO)S(=O)(=O)c2ccc(C#CCN(C)C)cc2O[C@@H]1CN(C)C(=O)c1ccccc1F | i | i | i | nt | nt | nt | nt
O=C(C1CCC1)N1CCCCN2[C@@H](CO)[C@H](c3ccc(-c4ccncc4)cc3)[C@@H]2C1 | i | ? | i | 101.8 | i | i | ?
C[C@H]1CCCCO[C@@H](CN(C)C(=O)Nc2cccc3ccccc23)[C@@H](C)CN([C@@H](C)CO)C(=O)c2cc(NS(=O)(=O)c3ccc(F)cc3)ccc2O1 | i | 108.6 | i | 107.2 | i | i | i
COCC(=O)Nc1ccc2c(c1)C(=O)N(C)C[C@@H](OC)[C@@H](C)CN(C(=O)C1CCCC1)[C@@H](C)CO2 | i | i | nt | nt | nt | nt | nt
COc1ccc(CN(C)C[C@H]2OCCCC[C@H](C)Oc3ccc(NS(=O)(=O)c4ccccc4)cc3C(=O)N([C@H](C)CO)C[C@H]2C)cc1 | i | 102 | i | 108 | i | i | ?
O=C(C[C@H]1CC[C@@H](NC(=O)c2ccncc2)[C@H](CO)O1)Nc1ccc(-c2ccccc2)cc1 | i | nt | i | nt | nt | nt | nt
CNC[C@@H]1Oc2c(NC(=O)C3CCCCC3)cccc2C(=O)N([C@H](C)CO)C[C@@H]1C | i | i | i | nt | nt | nt | nt
C[C@@H]1CN([C@@H](C)CO)C(=O)c2cc(C3=CCCC3)cnc2O[C@@H]1CN(C)Cc1ccccc1 | i | ? | i | ? | i | i | i
COc1cccc(-c2cnc3c(c2)C(=O)N([C@H](C)CO)C[C@H](C)[C@H](CN(C)Cc2cccc(C)c2)O3)c1 | i | 96 | i | i | i | i | ?
COCC(=O)N1[C@@H](C#N)[C@@H](c2ccc(C#Cc3ccccc3F)cc2)[C@@H]1CO | i | 106 | i | i | i | i | 94
C[C@@H]1CN([C@H](C)CO)C(=O)c2cc(NC(=O)Nc3ccccc3)ccc2O[C@@H](C)CCCCO[C@@H]1CN(C)Cc1ccc2c(c1)OCO2 | -84 | ? | i | i | i | 94 | 103
COc1ccc(S(=O)(=O)Nc2ccc3c(c2)C(=O)N([C@@H](C)CO)C[C@H](C)[C@@H](CN(C)C(=O)Nc2ccccc2)OCCCC[C@H](C)O3)cc1 | i | i | i | nt | nt | nt | nt
O=C(C[C@@H]1CC[C@@H]2[C@H](COC[C@H](O)CN2S(=O)(=O)c2ccc(Cl)cc2)O1)NCCN1CCCC1 | i | i | i | nt | nt | nt | nt
COc1ccc2c3c([nH]c2c1)[C@@H](CO)N(Cc1ccncc1)CC31CN(Cc2ccc(-c3ccccn3)cc2)C1 | ? | nt | i | nt | nt | nt | nt
C[C@@H]1CN([C@H](C)CO)C(=O)c2cc(NC(=O)Nc3cccc4ccccc34)ccc2O[C@H]1CN(C)C | i | i | i | nt | nt | nt | nt
SMILES | Pf Dd2 growth | T cruzi growth-1 | C diff HTS | T cruzi growth-2 | T cruzi growth-3 | 3T3 cytotox | NIH3T3 tox 2
COCC(=O)N[C@@H]1C=C[C@H](CC(=O)NCc2ccccc2OC)O[C@@H]1CO | i | i | i | nt | nt | nt | nt
COc1ccc(C#Cc2ccc([C@H]3[C@H](CO)N4CCCCN(C(=O)Nc5ccc(F)cc5)C[C@@H]34)cc2)cc1 | i | i | i | nt | nt | nt | nt
O=C(C1CCCC1)N1CC(=O)N2[C@@H](CO)[C@@H](c3ccc(C#Cc4cccc(F)c4)cc3)[C@@H]2C1 | i | nt | i | nt | nt | nt | nt
C[C@H]1CCCCO[C@@H](CN(C)Cc2ccc(C(F)(F)F)cc2)[C@@H](C)CN([C@@H](C)CO)C(=O)c2cc(NC(=O)NC3CCCCC3)ccc2O1 | i | i | i | nt | nt | nt | nt
COc1ccc(-c2ccc([C@H]3[C@H]4CN(S(=O)(=O)c5cccs5)CCCCN4[C@H]3CO)cc2)cc1 | i | 113 | i | 108 | i | i | i
C[C@@H]1CCCCO[C@H](CN(C)Cc2ccncc2)[C@H](C)CN([C@@H](C)CO)C(=O)c2cc(NC(=O)CCCN(C)C)ccc2O1 | i | i | i | nt | nt | nt | nt
O=C(Nc1cccc(Cl)c1)N[C@@H]1CC[C@@H](CCn2cc(Cc3ccccc3)nn2)O[C@@H]1CO | i | ? | nt | 98 | i | i | 33
O=C(Cc1ccccn1)NCC[C@H]1CC[C@@H](NC(=O)Nc2ccccc2)[C@H](CO)O1 | i | i | i | nt | nt | nt | nt
CN1c2ccc(-c3ccc(F)cc3)cc2[C@@H]2[C@@H](CCN2C(=O)C2CCOCC2)[C@@H]1CO | i | 98 | i | 106 | i | i | i
CO[C@H]1CN(C)C(=O)c2ccc(NS(=O)(=O)c3ccc(C)cc3)cc2OC[C@@H](C)N(C(=O)NC(C)C)C[C@H]1C | nt | i | nt | nt | nt | nt | nt
Cc1noc(C)c1S(=O)(=O)Nc1ccc2c(c1)C(=O)N([C@@H](C)CO)C[C@@H](C)[C@H](CN(C)S(=O)(=O)c1ccc(Cl)cc1)OCCCC[C@@H](C)O2 | i | i | i | nt | nt | nt | nt
C[C@@H]1CN([C@@H](C)CO)C(=O)c2cc(NS(=O)(=O)c3ccc(F)cc3)ccc2O[C@@H](C)CCCCO[C@H]1CN(C)S(=O)(=O)c1cccs1 | nt | i | i | nt | nt | nt | nt
